# Experimental data published in the OligoGym collection.
# Target: C15orf54
# Test: pooled miR-30 sensor sort-seq; sequence = guide strand
# Conditions: shRNA
# Note: reference of the scale not given here.
row,Sequence,sensor-assay potency score (higher = more potent)
1,TTCAAGATCAAACTAGGCCATG,-1.17
2,TTGAAAGGGACATCTGTTGGAT,0.0555
3,TTATTTGAAAGGGACATCTGTT,-0.498
4,TTAAGCAATGAGCTCAATCTAG,-0.475
5,TTCACCTTCTTGAAGAACCTGC,0.924
6,TTCAGTTTGTGACTTTTGCTGG,0.098
7,TATACTTATTCTCACATCCTTT,-0.462
8,TTCTGTAGGCACTACATTCTGG,-0.0345
9,TATTTGAACATATAAGATGTTA,-0.68
10,TAGTATAATAAAGTTATGCTAC,-0.835

# Target: C15orf58
# Test: as above
# Conditions: shRNA
row,Sequence,sensor-assay potency score (higher = more potent)
1,TCTTCTTGCAGCAGAGTCCCAG,-0.775
2,ATCTTGTTGAAGTTGAACTGTA,-0.903
3,TTTGGGTCTGTAGCTCCCGTAG,-1.43
4,TTGAAGTTGAACTGTACAGGGT,0.153
5,ATTGAAAGCTTCACCGTCCTTT,0.575
6,TCTTGTTGAAGTTGAACTGTAC,0.172
7,TGAAGTTGAACTGTACAGGGTC,0.667
8,TGCCTGTACGTCTTCTGCCTGG,-0.932
9,TGTCAGGCTGCTGAAGTCCTGG,-0.843
10,AACATTGAAAGCTTCACCGTCC,0.994
11,TTATCAAGGACTCCAAGTCAGG,-1.43

# Target: C16orf55
# Test: as above
# Conditions: shRNA
row,Sequence,sensor-assay potency score (higher = more potent)
1,TTTTGGAACTGAATAGGTGGAT,-0.336
2,TTATAGGCGTCTGCTGTACTGG,-0.778
3,TAGGCGTCTGCTGTACTGGGGT,0.489
4,TAGATTTTGGAACTGAATAGGT,-0.346
5,TTCTCTGCTGGTCACTCCCGCT,-1.51
6,TTCTCCATCAACTTCTCCTTAG,-0.561
7,TTACATCAGGTTTCTCTTCCAG,0.199
8,TTCCTGGGAATGCTTCTCCATC,-1.49
9,TTTGGAACTGAATAGGTGGATC,-0.304
10,TCTCCTTAGATTTTGGAACTGA,-0.0429
11,TTAGATTTTGGAACTGAATAGG,-0.116
12,TGGACTTTTGCTTTACATCAGG,-1.63

# Target: C17orf103
# Test: as above
# Conditions: shRNA
row,Sequence,sensor-assay potency score (higher = more potent)
1,TGTACCAGCAGGTGAGATGGGC,-0.507
2,TAGGCATCTGGGACCTCGGTGT,-0.272
3,TAACTCTGAGTCTGTTCCCAGT,-0.884
4,TCATAGAGCAGGACGGCCCGGT,-0.156
5,TACTTCTGGATGTACCAGCAGG,-1.01
6,TCTCCTTGACGTACTTCTGGAT,-0.358
7,ATCTGGGACCTCGGTGTGCTGC,-1.85
